The record followed here is PubChem BioAssay (Tox21).

Unmarked numbers belong to inactive results. Results filed as inconclusive are left out. The source made the active and inactive calls. Unless noted, the call rests on the fitted dose curve; in most records, active means well fitted curve in the direction sought with a large enough effect in the repeat runs; inconclusive means weak or mixed curves; inactive means no such curve, though single readings can be large; an effect the other way counts as inactive or inconclusive.

The nature of experiment [1]: qHTS assay for small molecules that induce genotoxicity in human embryonic kidney cells expressing luciferase-tagged ATAD5 (AID 651632). Further: nearly all actives have a fitted effect of over 15% in size. The procedure, abridged: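 Genotoxicity read-out via ATAD5-luciferase: HEK293T cells, 16 hr compound incubation at 37C, Amplite detection.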
For orientation: In qHTS, concentration-response curves come from the screen itself.

A short description of experiment [2]: qHTS assay for small molecule agonists of the p53 signaling pathway - cell viability (AID 651633; calls by dose curve; further: nearly all actives have a fitted effect of over 30% in size; further: potency means the concentration at half of the fitted maximal effect). The procedure, abridged: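 Viability counter-read: CellTiter-Glo luminescence (30 min, room temperature) in the same p53RE-bla plates. These plates had been exposed to compounds for 16 h at 37 C.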
Experiment [3] in a line: qHTS assay for small molecules that induce genotoxicity in human embryonic kidney cells expressing luciferase-tagged ATAD5 - cell viability (AID 651634; calls by dose curve; further: nearly all actives have a fitted effect of over 25% in size; further: potency means the concentration at half of the fitted maximal effect). In short, it runs like this: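 Live-cell protease activity (CellTiter-Fluor, fluorescence) indicates viability. HEK293T cells with luciferase-tagged ATAD5; 15.5 hr compound treatment at 37C.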
Experiment [4] in a line: qHTS assay for small molecule disruptors of the mitochondrial membrane potential - cell viability (AID 720634; calls by dose curve;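 further: human HepG2 liver cancer cells; nearly all actives have a fitted effect of over 20% in size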). In short, it runs like this:
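Human hepatoma HepG2 cells were treated for 1 hr with test chemicals, then given m-MPI dye and CellTiter-Glo. Cell viability reflects luminescence proportional to cellular ATP.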

Experiment [5] in a line: qHTS assay to test for compound auto fluorescence at 590 nm (red) in HepG2 cells (AID 720674). The procedure, abridged: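 Red autofluorescence (Ex/Em 540/590 nm, Rose Bengal sodium equivalents) was measured in HepG2 cells, 2,000 per well in MEM plus 10% FBS, plated overnight at 37 C. Readings were taken 1 hr after adding 23 nL compound or DMSO, at 37 C and 5% CO2.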
Experiment [6] can be described thus: qHTS assay to test for compound auto fluorescence at 535 nm (green) in HepG2 cells (AID 720675).
A short description of experiment [7]: qHTS assay to test for compound auto fluorescence at 460 nm (blue) in HEK293 cells (AID 720678). In short, it runs like this: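 HEK293, 2,000 cells/well, 10% dialyzed FBS; attach 4-5 hr 37C; pin compound or DMSO; o/n 37C/5% CO2; fluorescence 405/460 nm; triamterene-equivalent units.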
The nature of experiment [8]: qHTS assay to test for compound auto fluorescence at 535 nm (green) in HEK293 cells (AID 720680).
Experiment [9] is described as follows: qHTS assay to test for compound auto fluorescence at 460 nm (blue) in HEK293 cell free culture (AID 720681). In short, it runs like this:
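Blue fluorescence (Ex 405/Em 460 nm, triamterene-equivalent) was read immediately after pin transfer of compound or DMSO into medium (DMEM, 10% FBS) without cells.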

Experiment [10] is described as follows: qHTS assay to test for compound auto fluorescence at 535 nm (green) in HEK293 cell free culture (AID 720682). The procedure, abridged: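 Measurement is a direct plate read of green fluorescence (485 nm in, 535 nm out) after compound addition to serum-supplemented DMEM lacking cells, with fluorescein used to express intensities.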
A short description of experiment [11]: qHTS assay to test for compound auto fluorescence at 590 nm (red) in HEK293 cell free culture (AID 720683). In short, it runs like this:
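Red-channel autofluorescence of compounds in culture medium (DMEM, 10% FBS), no cells, measured at 540/590 nm. Rose Bengal sodium is the reference fluorophore for equivalence.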

The nature of experiment [12]: qHTS assay to test for compound auto fluorescence at 590 nm (red) in HepG2 cell free culture (AID 720684). The procedure, abridged:
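Steps: dispense MEM/10% FBS medium, no cells; pin compound or DMSO vehicle; read red channel, Ex/Em 540/590 nm. Output given as Rose Bengal sodium equivalents.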

Experiment [13] can be described thus: qHTS assay to test for compound auto fluorescence at 460 nm (blue) in HepG2 cell free culture (AID 720685). The procedure, abridged:
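Compound (23 nL) or DMSO pinned into cell-free MEM with 10% FBS; blue fluorescence read at 405/460 nm excitation/emission, expressed as auto-fluorescence equivalency to triamterene.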

Experiment [14] in a line: qHTS assay to test for compound auto fluorescence at 460 nm (blue) in HepG2 cells (AID 720687). In short, it runs like this:
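Blue-channel autofluorescence (Ex/Em 405/460 nm, triamterene-equivalent) was measured after 1 hr compound exposure at 37 C, 5% CO2. Cells were HepG2, plated overnight at 37 C in MEM plus 10% FBS.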

The target in experiment [15] is Glucocorticoid receptor (Homo sapiens) (UniProt P04150). In words: qHTS assay to identify small molecule agonists of the glucocorticoid receptor (GR) signaling pathway (AID 720691; active means well fitted activation curve with a large enough effect in the signal ratio in the repeat runs, not every such curve was filed as active; the % refers to the signal ratio). To be noted: GR-bla HeLa, beta-lactamase reporter ratio, 18 h; activation: at 62.4 µM (top of the series) unless noted. The procedure, abridged:
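Beta-lactamase reporter activity, read as fluorescence intensity, was measured in GR-bla HeLa cells exposed to compounds for 18 h at 37 C and then loaded with LiveBLAzer B/G FRET substrate for 2 h at room temperature.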

Experiment [16] is described as follows: qHTS assay to test for compound auto fluorescence at 590 nm (red) in HEK293 cells (AID 720679). The procedure, abridged: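 Intensity at 540nm excitation and 590nm emission is reported as Rose Bengal sodium-equivalent autofluorescence. Measurements followed overnight exposure (37C, 5% CO2) of HEK293 cells, 2,000 per well, to 23 nL compound.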
A short description of experiment [17]: qHTS assay to test for compound auto fluorescence at 535 nm (green) in HepG2 cell free culture (AID 720686).
Experiment [18] in a line: qHTS assay for small molecule disruptors of the mitochondrial membrane potential (AID 720635). Further: potency means the concentration at half of the fitted maximal effect. The procedure, abridged: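 Mitochondrial membrane potential tracked with Mito-MPS dye, red aggregates (ex 540/em 590 nm) against green monomers (ex 490/em 535 nm). Compound treatment 1 hr at 37C, dye 30 min in HepG2.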
Experiment [19] concerns the target Glucocorticoid receptor (Homo sapiens) (UniProt P04150). Put plainly: qHTS assay to identify small molecule antagonists of the glucocorticoid receptor (GR) signaling pathway (AID 720692; active means well fitted inhibition curve with a large enough effect in the signal ratio in the repeat runs, not every such curve was filed as active; the % refers to the signal ratio). The procedure, abridged: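 Fluorescence from cleaved LiveBLAzer B/G FRET substrate reports GRE-driven beta-lactamase in HeLa cells; compounds are tested against 5 nM dexamethasone (final) over 18 h at 37 C, substrate incubation 2 h at room temperature.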

Chain of Glucocorticoid receptor (Homo sapiens) (P04150 whole entry, looked up): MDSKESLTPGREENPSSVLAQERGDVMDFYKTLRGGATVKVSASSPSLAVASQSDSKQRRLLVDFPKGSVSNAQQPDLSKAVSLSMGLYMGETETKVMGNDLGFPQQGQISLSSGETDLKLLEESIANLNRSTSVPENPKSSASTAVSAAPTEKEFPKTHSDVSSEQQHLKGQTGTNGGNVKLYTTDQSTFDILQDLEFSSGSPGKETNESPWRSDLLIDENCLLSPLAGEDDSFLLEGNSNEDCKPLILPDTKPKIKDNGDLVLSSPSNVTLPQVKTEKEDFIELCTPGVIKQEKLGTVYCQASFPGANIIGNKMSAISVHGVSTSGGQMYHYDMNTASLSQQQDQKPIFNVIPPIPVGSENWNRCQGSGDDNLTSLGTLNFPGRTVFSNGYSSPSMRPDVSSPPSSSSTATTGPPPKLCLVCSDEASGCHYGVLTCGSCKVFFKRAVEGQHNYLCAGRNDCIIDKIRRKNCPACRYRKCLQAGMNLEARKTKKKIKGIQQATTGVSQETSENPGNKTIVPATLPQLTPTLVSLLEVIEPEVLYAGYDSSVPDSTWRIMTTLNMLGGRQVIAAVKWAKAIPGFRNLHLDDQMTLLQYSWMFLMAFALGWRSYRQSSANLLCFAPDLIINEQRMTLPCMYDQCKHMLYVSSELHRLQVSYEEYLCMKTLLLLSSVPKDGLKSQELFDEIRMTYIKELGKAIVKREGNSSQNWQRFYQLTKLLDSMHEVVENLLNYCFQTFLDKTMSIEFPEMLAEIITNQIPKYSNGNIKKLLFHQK

Turning to `CC(C)(COC(=O)c1ccccc1)COC(=O)c1ccccc1`, the Potency entry in [1], in experiment [2], in experiment [3], in experiment [4], in experiment [5] and in [6] was “inactive” in each case. Besides, the Potency entry in experiment [11], in experiment [12] and in experiment [15] was “inactive” throughout. For the same molecule, the call in experiment [7], in [8], in [9], in experiment [10], in experiment [13] and in experiment [14] was inactive.

In the case of `Nc1ccc(N)c2c1C(=O)c1ccccc1C2=O`, the Potency result in [1], in experiment [2], in experiment [5], in experiment [6], in experiment [16] and in [11] was “inactive” each time. The Potency result in experiment [12] and in experiment [15] was “inactive” in each case. The Potency in experiment [3] was 27.3 µM (active). For the same molecule, the molecule was called inactive in experiment [7], in [8], in experiment [9], in experiment [10], in [13] and in experiment [14].

In the case of `CCC(CC)Nc1ccc(C)c(C)c1`, the Potency entry in experiment [1], in [2], in experiment [3], in [4], in experiment [6] and in experiment [16] was “inactive” in each case. In addition, the Potency entry in [12] and in experiment [17] was “inactive” throughout. Moreover, the result in [7], in [8], in experiment [9], in experiment [10], in experiment [13] and in experiment [14] was inactive.

`CCOC(=O)COC(=O)c1cc(Oc2ccc(C(F)(F)F)cc2Cl)ccc1[N+](=O)[O-]`: the Potency result in experiment [1], in experiment [2], in experiment [3], in experiment [5], in experiment [6] and in experiment [16] was “inactive” each time. The Potency entry in [11], in experiment [12] and in experiment [17] was “inactive” throughout. In experiment [18], the Potency is 61.1 µM (active). In addition, the outcome in experiment [7], in experiment [8], in [9], in [10], in [13] and in experiment [14] was inactive.

Regarding `OC(C#CCN1CCCC1)(c1ccccc1)c1ccccc1`, the Potency entry in [1], in [2], in experiment [3], in experiment [4], in experiment [5] and in experiment [6] was “inactive” in each case. Also, the Potency entry in [16], in experiment [11], in [12], in experiment [17] and in [15] was “inactive” throughout. In addition, the result in experiment [7], in experiment [8], in [9], in [10], in experiment [13] and in experiment [14] was inactive.

For the molecule `CCCCCCCCCCCCCCCCCCOS(=O)(=O)O`, the Potency entry in experiment [1], in [3], in [4], in [5], in experiment [6] and in experiment [16] was “inactive” in each case. The Potency result in [12], in experiment [17] and in [15] was “inactive” each time. For the same molecule, in experiment [2], the Potency was 61.1 µM (active). Also, the molecule was called inactive in experiment [7], in experiment [8], in experiment [9], in [10], in experiment [13] and in [14].

In the case of `Cc1nn(C)c(Oc2ccccc2)c1/C=N/OCc1ccc(C(=O)OC(C)(C)C)cc1`, the Potency entry in [1], in experiment [2], in experiment [3], in [6], in experiment [16] and in experiment [11] was “inactive” each time. The Potency result in [12], in experiment [17] and in experiment [15] was “inactive” each time. Besides, the Potency in experiment [18] is 17.2 µM (active). The call in experiment [7], in [8], in experiment [9], in experiment [10], in experiment [13] and in experiment [14] was inactive.

Regarding `CC(C)=CCC/C(C)=C/CC/C(C)=C/CO`, the Potency result in [1], in experiment [3], in [4], in [6], in [16] and in experiment [11] was “inactive” each time. In addition, the Potency result in [12] is “inactive”. In addition, the Potency in experiment [2] was 68.6 µM (active). Further, the molecule was classed as inactive in experiment [7], in [8], in experiment [9], in [10], in experiment [13] and in experiment [14].

For the molecule `C=C1C(=C/C=C2\CCC[C@]3(C)[C@@H]([C@H](C)/C=C/[C@@H](O)C4CC4)CC[C@@H]23)C[C@@H](O)C[C@@H]1O`, the Potency result in experiment [1], in experiment [4], in experiment [5], in [6], in experiment [16] and in [11] was “inactive” throughout. Also, the Potency result in experiment [12] and in [15] was “inactive” in each case. The values for the Potency in [2] and in [18] were 26.6 µM (active) and 22.1 µM (active), respectively. Besides, the molecule was called inactive in experiment [7], in experiment [8], in experiment [9], in [10], in experiment [13] and in experiment [14].

`CCOc1ccc(N=Nc2ccc(/C=C/c3ccc(N=Nc4ccc(OCC)cc4)cc3S(=O)(=O)O)c(S(=O)(=O)O)c2)cc1`: the Potency result in experiment [1], in [2], in [4], in [5], in experiment [6] and in experiment [16] was “inactive” throughout. Further, the Potency entry in [11], in experiment [12], in experiment [17], in experiment [15] and in [19] was “inactive” in each case. Moreover, in experiment [3], the Potency is 42.6 µM (active). Besides, the outcome in experiment [7], in experiment [8], in [10], in [13] and in experiment [14] was inactive.

Turning to `Cc1[nH]c(C)c(Cl)c(=O)c1Cl`, the Potency entry in [1], in experiment [3], in experiment [4], in experiment [18], in [6] and in experiment [16] was “inactive” each time. The Potency result in experiment [11], in experiment [12], in experiment [17] and in experiment [15] was “inactive” each time. Further, the result in [7], in experiment [8], in experiment [9], in experiment [10], in experiment [13] and in [14] was inactive.

`O=C(O)CC(=O)C(=O)O`: the Potency entry in experiment [1], in experiment [3], in experiment [4], in experiment [6], in [16] and in experiment [11] was “inactive” each time. For the same molecule, the Potency entry in experiment [12], in experiment [17] and in [15] was “inactive” throughout. For the same molecule, the molecule was called inactive in [7], in experiment [8], in [9], in [10], in experiment [13] and in experiment [14].

`CCO[C@H](Cc1ccc(OCCc2ccc(OS(C)(=O)=O)cc2)cc1)C(=O)O`: the Potency entry in experiment [1], in experiment [3], in experiment [4], in experiment [18], in experiment [5] and in experiment [6] was “inactive” throughout. The Potency result in experiment [16], in [11], in experiment [12], in [17] and in [15] was “inactive” in each case. For the same molecule, the molecule was called inactive in experiment [7], in experiment [8], in [9], in [10], in experiment [13] and in experiment [14].

Turning to `NCCCN1CCOCC1`, the Potency result in experiment [1], in [3], in experiment [4], in [5], in [6] and in [16] was “inactive” in each case. In addition, the Potency result in experiment [11], in experiment [12], in experiment [17], in experiment [15] and in experiment [19] was “inactive” throughout. Also, the molecule was classed as inactive in experiment [7], in [8], in experiment [9], in experiment [10], in [13] and in experiment [14].
